# Of roughly 8,800 targets only a part is listed; those with a hit were picked by preference. About 0.5% of all pairs of compound and target were hits. Unmarked numbers belong to inactive results.
# Compound: C1=CC2=NC=CN=C2C=C1/C=C/3\C(=O)NC(=O)S3
# Assay: log2 fold change, soluble protein after heating vs DMSO (PISA); higher = thermal stabilisation; K562 lysate, 10 uM; active = over 0.2 and 3.5 SD of the protein, either way, in both replicates (recomputed)
# How it was run: (§1)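 Dounce homogenisation of K562 pellets in PBS pH 7.4 with 1 mM MgCl2 produced a crude extract, used at 1 mg/mL protein. Exposure to 10 μM compound lasted 30 min, and aliquots were then heated for 3 min across 48°C-58°C, pooled and brought to 0.5% NP-40 at 4°C. The supernatant after 21,000xg for 90 min was quantified by TMTpro 16plex LC-MS/MS with channel sums equalised. Duplicate values are given as log-two fold change in thermal stability relative to solvent controls.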
# Sequence of UniProt Q9NSV4 (Q9NSV4 whole entry, looked up): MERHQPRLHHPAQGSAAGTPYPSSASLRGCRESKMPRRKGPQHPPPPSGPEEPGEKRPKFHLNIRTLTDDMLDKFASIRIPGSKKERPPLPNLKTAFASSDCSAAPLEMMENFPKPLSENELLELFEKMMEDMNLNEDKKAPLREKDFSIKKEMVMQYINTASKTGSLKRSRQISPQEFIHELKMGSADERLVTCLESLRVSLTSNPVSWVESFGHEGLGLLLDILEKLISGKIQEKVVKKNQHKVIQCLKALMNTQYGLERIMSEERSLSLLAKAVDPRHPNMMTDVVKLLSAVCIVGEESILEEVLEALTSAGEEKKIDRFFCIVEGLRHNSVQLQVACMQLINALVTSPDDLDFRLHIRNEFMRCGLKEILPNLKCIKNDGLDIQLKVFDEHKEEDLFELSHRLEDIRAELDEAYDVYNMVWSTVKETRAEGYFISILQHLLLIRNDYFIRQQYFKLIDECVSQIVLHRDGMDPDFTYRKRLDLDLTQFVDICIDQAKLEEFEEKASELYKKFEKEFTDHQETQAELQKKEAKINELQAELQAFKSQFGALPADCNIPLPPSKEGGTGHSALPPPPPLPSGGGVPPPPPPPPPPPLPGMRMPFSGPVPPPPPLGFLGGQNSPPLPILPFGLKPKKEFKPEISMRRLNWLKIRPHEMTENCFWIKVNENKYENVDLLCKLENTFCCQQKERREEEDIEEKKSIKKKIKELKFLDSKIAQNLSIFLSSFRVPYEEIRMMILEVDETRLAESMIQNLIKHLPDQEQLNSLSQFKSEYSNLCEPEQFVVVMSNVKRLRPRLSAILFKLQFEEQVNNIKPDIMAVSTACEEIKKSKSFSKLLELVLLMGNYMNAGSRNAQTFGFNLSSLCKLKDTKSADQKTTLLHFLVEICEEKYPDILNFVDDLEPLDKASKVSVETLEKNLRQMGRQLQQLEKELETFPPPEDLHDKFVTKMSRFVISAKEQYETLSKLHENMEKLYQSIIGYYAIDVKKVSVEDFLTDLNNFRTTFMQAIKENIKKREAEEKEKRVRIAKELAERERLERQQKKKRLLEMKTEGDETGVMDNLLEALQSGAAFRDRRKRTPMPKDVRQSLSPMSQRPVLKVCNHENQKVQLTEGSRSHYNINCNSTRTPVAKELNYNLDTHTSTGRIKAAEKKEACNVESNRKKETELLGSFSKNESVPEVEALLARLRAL
# Sequence of UniProt Q16850 (Q16850 whole entry, looked up): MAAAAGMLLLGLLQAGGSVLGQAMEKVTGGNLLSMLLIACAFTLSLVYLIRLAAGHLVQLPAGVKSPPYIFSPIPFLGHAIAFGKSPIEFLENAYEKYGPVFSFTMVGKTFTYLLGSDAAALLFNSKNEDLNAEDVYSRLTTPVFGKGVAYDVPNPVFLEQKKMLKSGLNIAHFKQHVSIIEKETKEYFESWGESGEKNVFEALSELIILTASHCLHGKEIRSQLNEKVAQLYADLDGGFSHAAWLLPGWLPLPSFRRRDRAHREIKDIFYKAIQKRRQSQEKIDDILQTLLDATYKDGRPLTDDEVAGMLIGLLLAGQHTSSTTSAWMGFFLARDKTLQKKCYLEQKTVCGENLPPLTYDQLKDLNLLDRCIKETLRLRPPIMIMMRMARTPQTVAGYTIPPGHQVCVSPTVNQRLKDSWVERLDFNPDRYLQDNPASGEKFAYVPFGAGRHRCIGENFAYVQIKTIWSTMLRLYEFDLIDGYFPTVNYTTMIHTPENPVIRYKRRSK
# Sequence of UniProt O95628 (O95628 whole entry, looked up): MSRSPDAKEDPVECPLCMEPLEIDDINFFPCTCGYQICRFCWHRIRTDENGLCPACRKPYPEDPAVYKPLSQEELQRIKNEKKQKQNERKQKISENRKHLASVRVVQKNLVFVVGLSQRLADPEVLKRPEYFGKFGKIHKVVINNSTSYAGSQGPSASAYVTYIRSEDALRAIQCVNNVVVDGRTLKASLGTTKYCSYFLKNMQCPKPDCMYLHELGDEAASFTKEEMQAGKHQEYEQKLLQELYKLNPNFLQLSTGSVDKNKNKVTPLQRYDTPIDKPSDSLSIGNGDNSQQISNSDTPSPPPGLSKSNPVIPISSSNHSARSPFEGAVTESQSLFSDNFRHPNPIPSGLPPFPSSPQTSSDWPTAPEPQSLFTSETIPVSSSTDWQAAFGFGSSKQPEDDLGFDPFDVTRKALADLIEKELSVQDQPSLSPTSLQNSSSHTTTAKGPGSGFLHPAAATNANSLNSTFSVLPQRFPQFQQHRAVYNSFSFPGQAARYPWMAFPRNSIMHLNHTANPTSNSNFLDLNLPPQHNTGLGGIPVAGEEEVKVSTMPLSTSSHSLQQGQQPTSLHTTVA
# Sequence of UniProt O75911 (O75911 whole entry, looked up): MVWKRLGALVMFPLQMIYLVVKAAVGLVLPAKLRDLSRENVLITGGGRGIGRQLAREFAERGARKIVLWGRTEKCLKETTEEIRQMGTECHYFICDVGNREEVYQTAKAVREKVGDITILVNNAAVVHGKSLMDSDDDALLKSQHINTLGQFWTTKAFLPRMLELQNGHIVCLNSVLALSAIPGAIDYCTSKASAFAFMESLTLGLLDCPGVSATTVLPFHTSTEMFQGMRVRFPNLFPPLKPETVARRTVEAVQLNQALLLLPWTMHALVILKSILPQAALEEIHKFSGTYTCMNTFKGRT
# Sequence of UniProt P99999 (P99999 whole entry, looked up): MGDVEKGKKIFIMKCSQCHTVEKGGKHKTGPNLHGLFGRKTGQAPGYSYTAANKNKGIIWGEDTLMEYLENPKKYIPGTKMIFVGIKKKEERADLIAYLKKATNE
# Sequence of UniProt Q15398 (Q15398 whole entry, looked up): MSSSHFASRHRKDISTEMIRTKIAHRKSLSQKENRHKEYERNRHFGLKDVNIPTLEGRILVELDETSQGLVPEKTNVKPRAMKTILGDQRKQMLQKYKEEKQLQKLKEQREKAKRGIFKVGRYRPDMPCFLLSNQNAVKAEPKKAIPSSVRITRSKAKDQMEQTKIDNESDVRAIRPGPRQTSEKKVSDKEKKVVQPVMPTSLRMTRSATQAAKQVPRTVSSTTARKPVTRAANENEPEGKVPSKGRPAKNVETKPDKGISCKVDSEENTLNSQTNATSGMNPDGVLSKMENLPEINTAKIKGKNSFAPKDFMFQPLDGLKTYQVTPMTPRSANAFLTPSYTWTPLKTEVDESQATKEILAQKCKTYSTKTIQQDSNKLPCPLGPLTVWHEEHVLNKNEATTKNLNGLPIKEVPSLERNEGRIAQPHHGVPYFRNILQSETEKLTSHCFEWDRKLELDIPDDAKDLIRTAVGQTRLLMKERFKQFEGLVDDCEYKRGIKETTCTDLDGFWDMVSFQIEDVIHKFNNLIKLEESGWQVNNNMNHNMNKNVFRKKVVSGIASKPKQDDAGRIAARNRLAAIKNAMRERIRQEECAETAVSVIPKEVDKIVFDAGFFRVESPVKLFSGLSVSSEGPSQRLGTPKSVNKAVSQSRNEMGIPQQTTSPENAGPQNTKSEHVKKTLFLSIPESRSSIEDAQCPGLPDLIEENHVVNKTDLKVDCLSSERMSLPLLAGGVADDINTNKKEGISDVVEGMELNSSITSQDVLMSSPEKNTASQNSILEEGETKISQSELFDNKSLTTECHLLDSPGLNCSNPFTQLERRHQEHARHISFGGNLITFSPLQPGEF
# Sequence of UniProt Q13057 (Q13057 whole entry, looked up): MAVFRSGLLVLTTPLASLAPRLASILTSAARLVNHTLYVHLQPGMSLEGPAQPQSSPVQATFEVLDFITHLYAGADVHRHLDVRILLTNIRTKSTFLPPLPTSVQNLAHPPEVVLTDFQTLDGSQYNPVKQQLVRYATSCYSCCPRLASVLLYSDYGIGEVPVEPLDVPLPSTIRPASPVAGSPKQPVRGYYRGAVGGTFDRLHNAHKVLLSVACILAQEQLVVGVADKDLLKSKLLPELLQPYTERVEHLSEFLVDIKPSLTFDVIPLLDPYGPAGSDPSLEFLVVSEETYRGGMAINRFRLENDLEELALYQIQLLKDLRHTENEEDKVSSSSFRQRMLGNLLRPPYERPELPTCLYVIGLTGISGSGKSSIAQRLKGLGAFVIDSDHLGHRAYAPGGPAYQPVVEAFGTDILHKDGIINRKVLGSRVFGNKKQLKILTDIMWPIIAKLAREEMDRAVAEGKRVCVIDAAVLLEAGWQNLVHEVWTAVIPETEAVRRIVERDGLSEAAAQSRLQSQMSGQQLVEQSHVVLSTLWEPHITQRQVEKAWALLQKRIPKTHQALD
# Sequence of UniProt Q13616 (Q13616 whole entry, looked up): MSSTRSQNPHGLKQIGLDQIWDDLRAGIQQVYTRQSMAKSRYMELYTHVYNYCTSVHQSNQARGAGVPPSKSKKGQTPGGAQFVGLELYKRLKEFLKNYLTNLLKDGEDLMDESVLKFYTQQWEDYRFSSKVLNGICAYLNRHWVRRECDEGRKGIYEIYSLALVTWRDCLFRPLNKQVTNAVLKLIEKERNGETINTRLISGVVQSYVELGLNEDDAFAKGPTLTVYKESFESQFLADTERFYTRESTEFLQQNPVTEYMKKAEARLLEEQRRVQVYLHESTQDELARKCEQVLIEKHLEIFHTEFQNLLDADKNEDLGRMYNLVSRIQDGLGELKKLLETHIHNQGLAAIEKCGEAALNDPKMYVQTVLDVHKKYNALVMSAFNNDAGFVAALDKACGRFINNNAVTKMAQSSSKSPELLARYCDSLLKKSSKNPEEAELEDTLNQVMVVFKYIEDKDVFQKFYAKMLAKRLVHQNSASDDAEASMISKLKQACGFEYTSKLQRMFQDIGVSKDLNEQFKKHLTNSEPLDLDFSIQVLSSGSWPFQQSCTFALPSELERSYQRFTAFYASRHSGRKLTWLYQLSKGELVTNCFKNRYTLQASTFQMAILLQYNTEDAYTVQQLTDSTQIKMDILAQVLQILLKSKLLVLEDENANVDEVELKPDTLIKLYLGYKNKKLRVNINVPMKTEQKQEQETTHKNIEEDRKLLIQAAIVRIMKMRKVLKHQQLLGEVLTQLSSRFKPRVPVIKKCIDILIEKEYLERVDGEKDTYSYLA
row,Target,log2 fold change
1,DERA (UniProt Q9Y315),0.015
2,DCP2 (UniProt Q8IU60),-0.037
3,DNAAF5 (UniProt Q86Y56),0.021
4,CORO1A (UniProt P31146),-0.022
5,DIAPH3 (UniProt Q9NSV4),0.074
6,CTPS1 (UniProt P17812),0.005
7,CNOT2 (UniProt Q9NZN8),-0.016
8,CYCS (UniProt P99999),0.003
9,DNAJC1 (UniProt Q96KC8),0.032
10,DHRS3 (UniProt O75911),-0.044
11,CORO7 isoform 3 (UniProt P57737),0
12,CYP51A1 (UniProt Q16850),-0.087
13,DES (UniProt P17661),-0.016
14,COG5 isoform 2 (UniProt Q9UP83),-0.004
15,DOK1 (UniProt Q99704),0.002
16,CSTF2 (UniProt P33240),0.044
17,CSNK2A1 (UniProt P68400),0.356 (active)

row,Target,log2 fold change
1,COG2 (UniProt Q14746),-0.032
2,DAZAP1 (UniProt Q96EP5),0.026
3,CSK (UniProt P41240),-0.035
4,DLGAP5 (UniProt Q15398),-0.02
5,COASY isoform 2 (UniProt Q13057),0.022
6,DPH5 isoform 5 (UniProt Q9H2P9),-0.017
7,DENND6A (UniProt Q8IWF6),0.048
8,CIB1 (UniProt Q99828),-0.227
9,DIAPH1 (UniProt H9KV28),-0.04
10,DNAH10 (UniProt Q8IVF4),-0.026
11,COMT (UniProt P21964),-0.029
12,CUL1 (UniProt Q13616),0.009
13,CLP1 (UniProt Q92989),-0.045
14,CHML (UniProt P26374),-0.013
15,CNOT4 isoform 9 (UniProt O95628),0
16,CSNK2B (UniProt P67870),0.33 (active)
17,DARS (UniProt P14868),0.019

# Compound: C1=CC=C(C=C1)C2=NC(=C(N2)C3=CC=NC=C3)C4=CC(=C(C=C4)Cl)O
# Assay: as above
# How it was run: as §1
row,Target,log2 fold change
1,DERA (UniProt Q9Y315),0.001
2,DCP2 (UniProt Q8IU60),-0.007
3,DNAAF5 (UniProt Q86Y56),-0.016
4,CORO1A (UniProt P31146),0.005
5,DIAPH3 (UniProt Q9NSV4),0.045
6,CTPS1 (UniProt P17812),-0.013
7,CNOT2 (UniProt Q9NZN8),-0.011
8,CYCS (UniProt P99999),0.008
9,DNAJC1 (UniProt Q96KC8),-0.044
10,DHRS3 (UniProt O75911),0.03
11,CORO7 isoform 3 (UniProt P57737),0.016
12,CYP51A1 (UniProt Q16850),-0.041
13,DES (UniProt P17661),-0.026
14,COG5 isoform 2 (UniProt Q9UP83),0.019
15,DOK1 (UniProt Q99704),-0.041
16,CSTF2 (UniProt P33240),0.011
17,CSNK2A1 (UniProt P68400),0.017

row,Target,log2 fold change
1,COG2 (UniProt Q14746),-0.017
2,DAZAP1 (UniProt Q96EP5),0.017
3,CSK (UniProt P41240),0.031
4,DLGAP5 (UniProt Q15398),0.026
5,COASY isoform 2 (UniProt Q13057),-0.018
6,DPH5 isoform 5 (UniProt Q9H2P9),0.074
7,DENND6A (UniProt Q8IWF6),0.024
8,CIB1 (UniProt Q99828),0.023
9,DIAPH1 (UniProt H9KV28),-0.164
10,DNAH10 (UniProt Q8IVF4),0.026
11,COMT (UniProt P21964),0.001
12,CUL1 (UniProt Q13616),-0.011
13,CLP1 (UniProt Q92989),-0.014
14,CHML (UniProt P26374),-0.021
15,CNOT4 isoform 9 (UniProt O95628),-0.105
16,CSNK2B (UniProt P67870),-0.012
17,DARS (UniProt P14868),-0.004

# Compound: C1=CC=C2C(=C1)C3=NNC4=CC=CC(=C43)C2=O
# Assay: as above
# How it was run: as §1
row,Target,log2 fold change
1,DERA (UniProt Q9Y315),0.019
2,DCP2 (UniProt Q8IU60),0.001
3,DNAAF5 (UniProt Q86Y56),-0.08
4,CORO1A (UniProt P31146),0.009
5,DIAPH3 (UniProt Q9NSV4),-0.066
6,CTPS1 (UniProt P17812),-0.011
7,CNOT2 (UniProt Q9NZN8),0.014
8,CYCS (UniProt P99999),0.02
9,DNAJC1 (UniProt Q96KC8),-0.039
10,DHRS3 (UniProt O75911),-0.028
11,CORO7 isoform 3 (UniProt P57737),-0.016
12,CYP51A1 (UniProt Q16850),0.118
13,DES (UniProt P17661),-0.018
14,COG5 isoform 2 (UniProt Q9UP83),0.031
15,DOK1 (UniProt Q99704),-0.02
16,CSTF2 (UniProt P33240),-0.04
17,CSNK2A1 (UniProt P68400),0.219

row,Target,log2 fold change
1,COG2 (UniProt Q14746),-0.001
2,DAZAP1 (UniProt Q96EP5),-0.047
3,CSK (UniProt P41240),0.106
4,DLGAP5 (UniProt Q15398),-0.021
5,COASY isoform 2 (UniProt Q13057),-0.05
6,DPH5 isoform 5 (UniProt Q9H2P9),0.046
7,DENND6A (UniProt Q8IWF6),0.003
8,CIB1 (UniProt Q99828),0.02
9,DIAPH1 (UniProt H9KV28),-0.024
10,DNAH10 (UniProt Q8IVF4),-0.043
11,COMT (UniProt P21964),0.043
12,CUL1 (UniProt Q13616),0.017
13,CLP1 (UniProt Q92989),0.034
14,CHML (UniProt P26374),-0.004
15,CNOT4 isoform 9 (UniProt O95628),0.015
16,CSNK2B (UniProt P67870),0.198
17,DARS (UniProt P14868),-0.04

# From the supplement of paper PMC10849652
